This is a sample that favours compounds with a hit; in the whole collection about 1.5% have one here.
N-glyco inh: increase of ERlucT glycosylation luciferase signal, primary screen, N-linked glycosylation inhibitor project, D54 ERlucT cells, luminescence, set 2. D54 ERlucT glycosylation luciferase reporter, 24 h; percent of 100 nM tunicamycin response. reporter increase, % at 12.5 µM. hit rate 0.23% among 360,000. AID 588692, 2011;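 active means mean luciferase reporter signal, scaled so untreated is 0 and the glycosylation-blocking control 100, at or above a set limit in every replicate; inconclusive means mean reaches the limit but not every replicate does; inactive means mean below the limit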;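 further: luciferase carries N-glycosylation sites so blocking glycosylation raises the light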
RAD52 anneal inh: RAD52 DNA annealing inhibitors, primary screen, biochemical, FRET, single point, set 2; inhibition, % at 18.7 µM; recombinant RAD52 DNA annealing, FRET fluorescence; AID 651710, 2012; DNA repair protein RAD52 homolog (Homo sapiens), P43351; hit rate 0.46% among 360,000;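 active means every replicate showing at least 50% inhibition; inconclusive means mean inhibition at least 50% but not in every replicate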
RAD54 inh: inhibitors of human RAD54 branch migration, primary screen, biochemical, fluorescence, single point; RAD54 Holliday junction branch migration, FAM/BHQ fluorescence; DNA repair and recombination protein RAD54-like (Homo sapiens), Q92698; inhibition, % at 10.4 µM; hit rate 0.14% among 360,000;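 active means mean normalized replicate activity at least 40 and at least half of replicates scoring 40 or more; inconclusive means only one of the two criteria met; inactive means mean below 40 and under half of replicates reaching 40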;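 further: inhibitors cause a drop in the FAM fluorescence signal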
PvdQ inh: P. aeruginosa PvdQ acylase inhibitors, primary screen, biochemical, fluorescence, plate reader and imaging, single point | PvdQ acylase [Pseudomonas aeruginosa LESB58] | purified PvdQ acylase | inhibition, % at 10 µM | hit rate 0.063% among 340,000 | AID 488965, 2010; in the data active means inhibition above about 30%, passing the limit was not always enough; inconclusive means no clear call, values can overlap the other calls
dFosB act: activators of delta FosB homodimer, primary screen, biochemical, fluorescence polarization, TAMRA-CDK5 oligo, single point; Protein FosB (Mus musculus), P13346; purified delta FosB; percent of positive-control signal above neutral wells; activation, % at 25 µM; hit rate 0.99% among 340,000; AID 493131, 2011;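 active means mean activation above about 17%, with every replicate also reaching it, limit read from the data, passing the limit was not always enough; inconclusive means only one of the two conditions met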
Target sequence (P13346 whole entry, looked up): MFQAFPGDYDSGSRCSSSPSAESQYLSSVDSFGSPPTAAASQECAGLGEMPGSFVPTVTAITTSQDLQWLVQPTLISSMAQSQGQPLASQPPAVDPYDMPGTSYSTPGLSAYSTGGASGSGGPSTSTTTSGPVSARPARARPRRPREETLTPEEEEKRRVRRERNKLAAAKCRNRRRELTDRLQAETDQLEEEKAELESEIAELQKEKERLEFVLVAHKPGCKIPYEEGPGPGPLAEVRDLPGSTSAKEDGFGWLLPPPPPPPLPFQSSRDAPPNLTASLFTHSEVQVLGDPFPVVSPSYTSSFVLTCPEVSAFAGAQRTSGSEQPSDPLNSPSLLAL
CFTR F508del cor: F508del CFTR correction, initial screen, CFBE line, single point | activity (quench increase), % at 7.58 µM | hit rate 0.36% among 350,000 | CFBE cells, YFP halide quenching; stimulated with forskolin plus potentiator P3; % fluorescence drop versus neutral controls | AID 720511, 2013;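 active means mean added fluorescence quench of at least 8% versus neutral control, with both replicates also reaching 8%; inconclusive means only one of the mean or replicate conditions met; inactive means mean below 8% and not both replicates reaching 8%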;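 further: cells transiently co-express mutant CFTR-F508del with the halide-sensitive YFP; corrector assay measuring rescue of mutant channel to the surface after 24 h compound exposure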
Hits are given with their value; – = inactive; ? = inconclusive; · = not tested or not shown; ! = not active in a repeat.

SMILES	N-glyco inh	RAD52 anneal inh	RAD54 inh	PvdQ inh	dFosB act	CFTR F508del cor
COc1cccc(Cn2nnc(C(=O)Nc3cc(C)ccc3OC)c2N)c1	–	·	–	–	–	·
COc1cc2c(cc1OC)C(C)N(C(=O)Nc1ccccc1)CC2 (stereo unspecified)	35	–	–	–	–	–
COc1ccc(CC(=O)NCc2ccc(-n3cccc3)cc2)cc1OC	–	–	–	–	–	11.0
C[C@@H]1CCCCO[C@@H](CN(C)S(=O)(=O)c2ccc(F)cc2)[C@H](C)CN([C@@H](C)CO)C(=O)c2cc(NC(=O)CCC(F)(F)F)ccc2O1	·	–	–	·	·	–
CCN1CCc2c(sc(NC(=O)c3ccc(S(=O)(=O)N(CC)c4ccccc4)cc3)c2C(N)=O)C1	–	–	–	–	41	–
CC1N(C)c2cc(NC(=O)c3ccco3)c(P(=O)(Nc3ccc([N+](=O)[O-])cc3)N3CCOCC3)cc2C1(C)C (stereo unspecified)	–	–	·	–	?	–
CCCC(=O)NC(c1ccc(C(C)C)cc1)c1ccc2cccnc2c1O (stereo unspecified)	–	–	–	–	–	12
Cc1ccc(-c2ccc(C3[C@@H]4CN(S(=O)(=O)c5ccc(C)cc5)C[C@H]3N4)cc2)cc1 (stereo partly specified)	·	73.7	·	·	·	–
COc1ccccc1-c1ccc(C2[C@@H]3CN(S(=O)(=O)c4ccccc4C)C[C@H]2N3)cc1 (stereo partly specified)	·	50.8	·	·	·	–
O=C(NCC1CC1)[C@H]1[C@H](CO)[C@H]2Cn3c(ccc(-c4ccccc4F)c3=O)[C@@H]1N2Cc1cccnc1	·	–	–	·	·	·
Cc1cccc(C)c1NC(=O)Cn1c(=O)n(CCC(=O)NCc2ccco2)c(=O)c2sccc21	–	·	·	–	–	·
CCCN(C)C[C@H]1OCCCC[C@@H](C)Oc2ccc(NS(=O)(=O)c3cccs3)cc2C(=O)N([C@H](C)CO)C[C@@H]1C	·	–	·	·	·	–
CN(C)CC#Cc1ccc([C@@H]2[C@@H](CO)N3CCCCN(CC4CC4)C[C@H]23)cc1	·	55	–	·	·	–
CO[C@H]1CN(C)C(=O)c2ccc(NC(C)=O)cc2OC[C@@H](C)N(Cc2ccncc2)C[C@H]1C	·	·	–	·	·	–
COc1ccc2c3c([nH]c2c1)[C@H](CO)N(C(=O)c1ccncc1)CC31CCN(C(=O)CC2CC2)CC1	·	–	·	·	·	–
Cc1ccc(S(=O)(=O)N2CCN(C(=O)COC(=O)/C=C/c3ccc(Cl)cc3)CC2)c(C)c1	–	–	–	–	–	17.3
CCCNC(=O)[C@H]1[C@H](CO)[C@H]2Cn3c(ccc(-c4ccccc4F)c3=O)[C@@H]1N2CC1CC1	·	–	–	·	·	–
O=C(c1ncn(Cc2ccccc2)c1C(=O)N1CCN(c2ccccc2)CC1)N1CCN(c2ccccc2)CC1	49.6	–	–	–	–	–
CCC(=O)Nc1ccc2c(c1)C(=O)N(C)[C@H]1CC[C@H](CC(=O)NCCc3ccccc3)O[C@@H]1CO2	·	–	–	·	·	–
CCN1CCN(c2cc(C)c3cc(NC(=O)c4ccc(OC)c(OC)c4)ccc3n2)CC1	–	–	58.5	–	–	13.4
Cn1c(=O)[nH]c(=O)c2c1nc(NN)n2CCOc1ccccc1	61	–	–	–	–	–
COC(=O)c1noc(-c2ccc(C)cc2)n1	–	·	–	–	–	·
N#CCC(CNc1ncc(C(F)(F)F)cc1Cl)OC(=O)c1cccc([N+](=O)[O-])c1 (stereo unspecified)	29	·	–	–	–	·
O=C(N/N=C/c1ccc(OC(=O)c2cccc(Br)c2)cc1)c1cccnc1	–	–	–	–	26.8	–
CO[C@@H]1CN(C)C(=O)c2cc(NC(C)=O)ccc2OC[C@@H](C)N(C(=O)C2CCC2)C[C@@H]1C	·	–	–	·	·	–
SMILES	N-glyco inh	RAD52 anneal inh	RAD54 inh	PvdQ inh	dFosB act	CFTR F508del cor
CCOc1ccccc1NC(=O)Cn1nnc(C(=O)NCCc2ccc(OCC)c(OCC)c2)c1N	–	–	–	–	–	–
COc1cc(F)ccc1-c1csc(C(NC(C)=O)c2cccc(F)c2)n1 (stereo unspecified)	58	–	–	·	·	–
Cc1ccc(O)c(C(=O)/C=C/c2ccc3c(c2)OCCO3)c1	–	–	·	64.3	–	–
CCC(CC)C(=O)Nc1cccc(C(=O)Nc2ccc(S(N)(=O)=O)cc2)c1	–	–	·	–	–	–
CC[C@]12c3[nH]c4cc(CCC(=O)N(C)C)ccc4c3CCN1C(=O)[C@@H](CC(=O)NC/C=C(\C)CCC=C(C)C)C[C@@H]2C(=O)N1CCN(C(=O)c2ccco2)CC1	31	·	–	–	–	·
COC(=O)C[C@H]1CC[C@@H]2[C@@H](COc3ccc(NC(=O)c4ccc(F)cc4)cc3C(=O)N2C)O1	·	–	–	·	·	–
C[C@@H]1CN([C@H](C)CO)C(=O)c2cc(NC(=O)Cc3ccccc3)ccc2O[C@H]1CN(C)S(C)(=O)=O	·	–	–	·	·	–
Cc1cc(C(=O)c2ccccc2)cc(C)c1O	–	–	·	–	–	11
COc1ccccc1NS(=O)(=O)c1cc(-c2cnc(C3CC3)o2)ccc1C	–	–	–	–	–	8.3
O=C(O)c1cc2nccc(-c3ccco3)n2n1	–	–	–	39.1	–	–
COc1ccc(-c2nc(-c3ccncc3)no2)c(OC)c1	–	–	–	–	–	–
COc1ccc(NC(=O)N(C)C[C@@H]2Oc3ccc(NC(=O)Nc4ccc(C(F)(F)F)cc4)cc3CC(=O)N([C@@H](C)CO)C[C@H]2C)cc1	·	–	–	·	·	–
C[C@@]12C(=O)Nc3cc(F)ccc3C(=O)N1[C@H]1c3ccccc3OC[C@@H]1[C@@H]2c1ccccc1	26	·	–	–	–	·
COCCNC(=O)C[C@@H]1C[C@H]2c3cc(NC(=O)Nc4ccccc4F)ccc3O[C@H]2[C@@H](CO)O1	·	·	–	·	·	–
COc1ccc(NC(=O)N[C@@H]2CC[C@H](CCNC(=O)c3cc(Cl)cc(Cl)c3)O[C@H]2CO)cc1	·	–	–	·	·	–
C[C@@H]1CN([C@@H](C)CO)S(=O)(=O)c2ccc(C#Cc3ccccc3)cc2O[C@@H]1CN(C)C(=O)CN(C)C	·	51	–	·	·	–
O=C(Nc1ccccc1C(=O)N/N=C/c1ccccc1)c1ccco1	–	–	–	–	88	–
COc1ccccc1OCC(O)CN1C(=O)NC(C)(C)C1=O (stereo unspecified)	–	–	–	–	–	9.4
CCCC(=O)NC(c1ccccc1Cl)c1ccc2cccnc2c1O (stereo unspecified)	–	–	–	–	–	–
S=C(NCCc1ccccc1)Nc1nccs1	–	–	–	–	–	9.2
S=C1NC2=C(CCCC2=C2SCCS2)C(c2ccccc2)N1 (stereo unspecified)	415	–	·	–	–	–
CSc1cccc(NC(=O)CC2Oc3ccccc3NC2=O)c1 (stereo unspecified)	–	–	–	–	37	–

Bioassay records deposited in PubChem by Broad Institute.
